Screening data as filed in PubChem.
Only some compounds are listed: those with a hit (about 3.9% of all), similar ones and a draw of the others.
TPT1 inh: blocks Candida albicans tRNA 2'-phosphotransferase; AID 1962; inhibition, % at 5 µM; recombinant caTPT1, FP RNA substrate dephosphorylation; hit rate 0.81% among 300,000;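 active means inhibition above the mean of all tested compounds plus 3 SD, set per screening campaign, cut at about 24% in these data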
Platelet DG rel: modulates dense granule release in human platelets; hit rate 0.22% among 300,000; inhibition, %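 (compounds screened at 7.5 µM in platelet-rich plasma)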; human platelet-rich plasma, SFLLRN dense granule ATP release, luminescence; AID 1663;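 active means mean replicate score, as percent of positive control, at or above 50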
SKKanGAS inh: inhibitors of SKKanGAS S. pyogenes growth in kanamycin (SK-promoter or general growth effect) | inhibition, % at 7.5 µM | BacTiter-Glo, 6 h | hit rate 1.3% among 300,000;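 active means mean replicate score, as percent of positive control median, at least 50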;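 further: strain carries kanamycin resistance gene driven by streptokinase promoter and grows in 40 µg/ml kanamycin; loss of luminescence reflects streptokinase promoter inhibition or plain growth inhibition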
Rtt109 Vps75: C. albicans Rtt109 histone acetyltransferase inhibition; Q5AAJ8; AID 540336; inhibition, % at 34.9 µM; hit rate 0.16% among 330,000; purified Rtt109/Vps75, ThioGlo CoA-SH fluorescence, 4 h;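 active means inhibition of at least 50% in every replicate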
WT yeast gro inh: growth inhibition of WT yeast, mitochondrial fusion screen | mitochondrial fusion phenotypic screen, WT strain | inhibition, % at 10 µM | hit rate 2.1% among 190,000 | AID 1362; in the data active means inhibition above about 58%; tested in S. cerevisiae
PHOSPHO1 block: PHOSPHO1 (human) inhibition. Q8TCT1. recombinant PHOSPHO1, absorbance phosphatase assay. inhibition, % at 13.3 µM. hit rate 1.1% among 290,000. AID 1565; in the data active means inhibition above about 60%
Target sequence (Q8TCT1 whole entry, looked up): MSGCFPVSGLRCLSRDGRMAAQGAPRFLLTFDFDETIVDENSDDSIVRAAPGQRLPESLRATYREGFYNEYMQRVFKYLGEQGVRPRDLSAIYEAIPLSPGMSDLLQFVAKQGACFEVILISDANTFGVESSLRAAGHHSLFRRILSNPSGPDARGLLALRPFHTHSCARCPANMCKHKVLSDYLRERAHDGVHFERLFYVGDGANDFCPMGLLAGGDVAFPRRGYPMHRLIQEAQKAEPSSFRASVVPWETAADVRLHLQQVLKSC
Each line names hits and unclear results; the compound was inactive in the other large screens; ! = a repeat was not active.

CN(C)c1cccc2c1c(NC(=O)c1ccc(F)cc1)nn2C	PHOSPHO1 block 62.3 (no result: WT yeast gro inh)
O=C(O)c1cc(N2C(=O)CCC2=O)ccc1Cl	none (no result: WT yeast gro inh, PHOSPHO1 block)
N#C/C(=N\Nc1ccc(Cl)cc1)C(=O)c1ccccc1	none (no result: WT yeast gro inh)
C=CCc1ccccc1OCC(=O)OCCNC(=O)c1cccnc1	PHOSPHO1 block 71
Cc1ccn2cc(CSc3ccccc3)nc2c1	WT yeast gro inh 60
C/C(CCC(C)C)=N\NC(=S)NCc1ccccc1	WT yeast gro inh 60
N#Cc1ccc(-c2cccnc2)nc1SCc1ccc(Cl)c(Cl)c1	WT yeast gro inh 75 (no result: TPT1 inh, Rtt109 Vps75)
COc1ccc(OC)c(C2C(C(=O)c3ccccc3)=C(C)Nc3nc4ccccc4n32)c1 (centres undefined)	SKKanGAS inh 76
CC(C)c1ccccc1OCC(=O)NC1CCCc2ccccc21 (centres undefined)	SKKanGAS inh inconclusive, WT yeast gro inh 61
COc1ccc(NC(=S)Nc2ccc3nsnc3c2)cc1	Rtt109 Vps75 54
COc1ccc(CCN2CC(C(=O)Nc3ccccc3F)CC2=O)cc1OC (centres undefined)	none (no result: WT yeast gro inh, PHOSPHO1 block)
CCOc1ccc(NC(=O)C2CCCCN2S(=O)(=O)c2ccccc2)cc1 (centres undefined)	PHOSPHO1 block 89
COc1ccc2c(c1)S/C(=C\C(=O)c1ccncc1)N2C	PHOSPHO1 block 70
CCOC(=O)c1ccc(-n2c(O)c(/C=N/NC(=O)C3COc4ccccc4O3)c3ccccc3c2=O)cc1 (centres undefined)	SKKanGAS inh 103
O=[N+]([O-])c1ccc(NS(=O)(=O)N2CCOCC2)cc1	none (no result: TPT1 inh, Platelet DG rel, SKKanGAS inh, WT yeast gro inh, PHOSPHO1 block)
CCN1C(=O)/C(=C/C=C2/Sc3ccc4ccccc4c3N2CCO)SC1=S	none
O=S(=O)(c1ccc2c(c1)OCCO2)N1CCCN(S(=O)(=O)c2c(F)cccc2F)CC1	none (no result: TPT1 inh, Platelet DG rel, SKKanGAS inh, WT yeast gro inh, PHOSPHO1 block)
COc1ccc(S(=O)(=O)N2CCN(Cc3cc(=O)n4ccccc4n3)CC2)cc1	none (no result: TPT1 inh, Platelet DG rel, SKKanGAS inh, WT yeast gro inh, PHOSPHO1 block)
Clc1ccc(C2=Nn3c(nnc3-c3n[nH]c4c3CCC4)SC2)cc1	PHOSPHO1 block 73.3
C(=N\Nc1nc2ccccc2[nH]1)/c1ccc2ncccc2c1	none (no result: WT yeast gro inh)
O=C1c2ccccc2C(Nc2ccc(Cl)cc2)N1CCN1CCOCC1 (centres undefined)	none
CCCOc1ccc(C(=O)NNC(=S)NC(=O)c2cc(-c3ccccc3)nc3ccccc23)cc1	none
CC(=O)c1cccc(NC(=O)c2cc(=O)[nH]c3ccc(S(=O)(=O)N4CCOCC4)cc23)c1	none (no result: TPT1 inh, Platelet DG rel, SKKanGAS inh, WT yeast gro inh, PHOSPHO1 block)
CSC1=C(C#N)C(c2ccncc2)C(C(=O)Nc2ccccc2)=C(C)N1 (centres undefined)	PHOSPHO1 block 62
NC(=O)N/N=C/c1ccc(-c2ccc([N+](=O)[O-])cc2)o1	none (no result: WT yeast gro inh)
O=C(N/N=C/c1cn(-c2cccs2)nc1-c1ccccc1)c1ccccc1O	WT yeast gro inh 60
O=[N+]([O-])c1cc(/C=N\Nc2nc(-c3ccccc3)cs2)ccc1O	SKKanGAS inh inconclusive
COc1ccc(-c2cc(C(=O)NCCCn3ccnc3)c3ccccc3n2)c(OC)c1	none (no result: WT yeast gro inh)
COc1ccccc1Nc1nnc(SCC2CCCCO2)s1 (centres undefined)	none
COCc1nnc(NC(=O)c2ccc(S(=O)(=O)N(C)C3CCCCC3)cc2)o1	SKKanGAS inh 62
CC(Oc1ccc(Cl)cc1Cl)C(=O)Nc1ccc2oc(-c3ccncc3)nc2c1 (centres undefined)	SKKanGAS inh 51.3
C1CCC(C(CC2CCCCN2)C2CCCCC2)CC1 (centres undefined)	Rtt109 Vps75 77.6!
Cn1ccnc1SCC(=O)NC1(C#N)CCCCC1	none (no result: WT yeast gro inh, PHOSPHO1 block)
Cc1ccc(-n2c(-c3ccco3)nc3nc4ccccc4nc32)cc1	none (no result: Rtt109 Vps75)
COc1cc(/C=N/N=C2/NC(=O)C(Cc3ccc(F)cc3)S2)ccc1O (centres undefined)	none
CS(=O)(=O)c1ccc(Cl)c(NC(=O)COC(=O)CCN2C(=O)C3CC=CCC3C2=O)c1 (centres undefined)	none (no result: TPT1 inh, Platelet DG rel, SKKanGAS inh, WT yeast gro inh, PHOSPHO1 block)
C/C(=N\NC(=O)c1ccc(-n2cnnn2)cc1)c1ccc(Cl)cc1	none (no result: TPT1 inh, Platelet DG rel, SKKanGAS inh, WT yeast gro inh, PHOSPHO1 block)
CCCCCN(C(=O)CCC(=O)OCC(=O)NCc1cccc(OC)c1)c1c(N)n(CCCC)c(=O)[nH]c1=O	none (no result: WT yeast gro inh)
CC(C)n1c(=N)c(C(=O)NCCc2ccccc2)cc2c(=O)n3ccccc3nc21	PHOSPHO1 block 63
COc1cc2c(cc1OC)C(c1cc(OC)c(OC)cc1[N+](=O)[O-])N(C(C)=O)CC2 (centres undefined)	none (no result: Platelet DG rel, WT yeast gro inh)
CCCS(=O)(=O)c1c(S(=O)(=O)CCC)c2cc(CC)ccn2c1C(=O)OC	WT yeast gro inh 70 (no result: Rtt109 Vps75)
